# Compound activity from PubChem BioAssay.
# The sample as a whole holds a higher share of hits than the screen did.
# HIV RNase H inh-1 = HIV-1 RT RNase H inhibitors, primary screen, biochemical, fluorescence. RT-RNase H RNA/DNA duplex cleavage. inhibition, % at 10 µM. 1.9% of 65,000 active; in the data active = inhibition above about 50%
# HIV RNase H inh-2 = HIV-1 RT RNase H inhibitors, retest, confirmation, biochemical; AID 651, 2007; 39% of 1,000 active; inhibition, % at 10 µM; Recombinant RT RNase H, fluorescent RNA/DNA duplex cleavage; shares compounds with HIV RNase H inh-1; in the data active = inhibition above about 48%; inconclusive = no clear call, values can overlap the other calls
# Numbers stand for hits; i = inactive; ? = inconclusive.
SMILES,HIV RNase H inh-1,others
CCOC(=O)c1c(NC(=O)CSc2nnnn2CC)sc(C)c1C,i,
N#Cc1c(N)c(C#N)c(-c2ccc(O)cc2)c2c1CCCC2,i,
Cc1csc(NC(=O)CSc2nnc(-c3ccoc3C)n2Cc2ccco2)n1,i,
COc1cc(C#CC#CCN2CCCCC2)ccc1O,i,
COc1ccccc1N1C(=O)CC(Sc2ncccc2C(=O)O)C1=O (centres undefined),i,
COc1ccc(S(=O)(=O)Nc2cc(C(C)C)c(O)cc2C)cc1,i,
O=C1CC(c2nc3ccccc3[nH]2)CN1c1ccccc1F (centres undefined),63,HIV RNase H inh-2=i
Cc1sc2nc(SCC(=O)NCc3ccco3)n(C)c(=O)c2c1C,i,
Nn1c(SCC(=O)NC2CCCCC2)nnc1-c1ccc(Cl)cc1,i,
CCn1c2ccccc2c2nnc(SCC(=O)c3ccccc3)nc21,i,
Nn1c(SCC(=O)Nc2ccc3c(c2)OCO3)nnc1-c1ccncc1,i,
CCN(CC)C(=O)CSc1ccccc1N,i,
CCCn1nnnc1SCC(=O)Nc1ccc(F)cc1,i,
Cc1cc(C)nc(SC2=CS(=O)(=O)c3ccccc32)n1,i,
Cc1cccn2c(=O)c3cc(C(N)=S)c(=N)n(CCCOC(C)C)c3nc12,68.6,HIV RNase H inh-2=i
COCc1nnc(NS(=O)(=O)c2ccc(Br)cc2)s1,i,
Cc1cccc(-n2nnc(C(=O)NCc3ccccn3)c2N)c1,i,
CC(C)Sc1nc2c(c(=O)[nH]c(=O)n2C)n1Cc1ccc(Cl)cc1,i,
O=C(Nc1ccccc1)Nc1ccccn1,i,
COc1ccc(CC(=O)Nc2ccc(-c3nc4cc(C)ccc4o3)c(O)c2)cc1OC,i,
O=C(N1CCCC1)N1CCN(c2ncnc3c(-c4ccc(Cl)cc4)nsc23)CC1,i,
CCOCCn1c(SCc2c(F)cccc2Cl)nc2c1c(=O)[nH]c(=O)n2C,i,
Cc1cc(O)ccc1Nc1nc2ccccc2nc1Nc1ccc(O)cc1C,i,
O=C(Nc1ccc(N2CCOCC2)cc1)c1ccc2nc(-c3ccco3)c(-c3ccco3)nc2c1,91,HIV RNase H inh-2=63
CC1=C(C(=O)OCC2CCCO2)C(c2ccncc2)C2=C(CC(C)(C)CC2=O)N1 (centres undefined),i,
SMILES,HIV RNase H inh-1,others
COc1ccc(Cl)cc1N1CC(c2nc3ccccc3[nH]2)CC1=O (centres undefined),i,
COc1ccc(C(=O)N(Cc2ccco2)C(C(=O)NC2CCCC2)c2ccc(O)cc2)cc1OC (centres undefined),i,
COc1ccc(NC(=O)CC2Sc3ncnn3C2=O)cc1 (centres undefined),i,
Cc1ccc2c(SCC(=O)NCc3ccco3)nc(-c3ccc(F)cc3)nc2c1,75,HIV RNase H inh-2=55
Cc1ccccc1NC(=O)CSc1nc2c(c(-c3ccco3)c1C#N)CCCC2,59,HIV RNase H inh-2=73
N#Cc1cc(-c2ccccc2)nn1-c1ccccc1,91.5,HIV RNase H inh-2=55.9
COc1cccc(-c2ccc(-c3noc(-c4ccccc4F)n3)c(OC)n2)c1,i,
O=S(=O)(Nc1ccc2c(c1)OCO2)c1ccc(Br)s1,i,
CN(C)c1ccc(C(=O)Nc2nnc(-c3ccc(Cl)cc3)o2)cc1,57,HIV RNase H inh-2=i
COCc1cc(=O)[nH]c(Nc2nc3ccccc3o2)n1,i,
Nc1n[nH]c(-c2ccccc2)c1-c1ccccc1,i,
COC(=O)c1oc2ccc(Br)cc2c1NC(=O)CN1CCN(C)CC1,i,
O=C(O)c1ccccc1C(=O)Nc1ccccn1,i,
CCCCNC(=O)c1ccc2nc(-c3ccco3)c(-c3ccco3)nc2c1,92,HIV RNase H inh-2=i
CCOC(=O)c1c(NC(=O)c2noc3c2CCCC3)sc2c1CCCC2,i,
CN(C)S(=O)(=O)c1ccc(S(=O)(=O)N(Cc2ccccn2)Cc2ccco2)cc1,i,
CCC1(C)Cc2c(C#N)c(N)n(-c3ccccc3)c(=O)c2CO1 (centres undefined),i,
Cc1cc(-n2c(C)cc(C(=O)CSc3ccc4c(c3)OCCO4)c2C)no1,i,
CCc1nnc(NC(=O)CSc2nc3c(c(=O)n2CC)SC(C)C3)s1 (centres undefined),i,
COc1ccc(NC(=O)CSc2nnc(CNC(=O)COc3ccc(Cl)cc3)o2)c(OC)c1,i,
CCOC(=O)C1CCCN(C(=O)c2cn(CC)c3ccc(S(=O)(=O)N4CCCC4)cc3c2=O)C1 (centres undefined),i,
O=C(Nc1nnc(CC(=O)N2CCOCC2)s1)c1cccs1,i,
COCCn1c(SC(C)C(=O)Nc2ccc3c(c2)OCCO3)nc2ccccc2c1=O (centres undefined),i,
O=C(Nc1cccc(NS(=O)(=O)c2ccc(S(=O)(=O)NC3CC3)cc2)c1)c1ccccn1,i,
O=C(CSc1ncn[nH]1)c1ccco1,i,
SMILES,HIV RNase H inh-1,others
CNC(=O)c1cc2c(=O)n3cccc(C)c3nc2n(C(C)C)c1=N,i,
Cc1cc(NC(=O)CN2CCN(c3ccccc3O)CC2)no1,i,
CCSc1nnc(NC(=O)c2cnccn2)s1,i,
CCOc1cc(C2CC(=O)N3CN(C4CCCCC4)CSC3=C2C#N)ccc1O (centres undefined),79,HIV RNase H inh-2=72
COc1ccccc1-n1c(=O)oc2ccc(Cl)cc2c1=O,i,
Cc1nnc(NC(=O)CCCCCN2C(=O)C3C4C=CC(C4)C3C2=O)s1 (centres undefined),i,
CC(=O)C1=C(C)Nc2ncnn2C1c1ccccc1OCc1ccccc1 (centres undefined),i,
Cc1nc(SCC(=O)CC(=O)OC(C)C)c(C#N)c(C)c1C,i,
CC(=O)c1cc(OC(=O)c2ccncc2)ccc1OC(=O)c1ccncc1,i,
Cc1ccc(-n2c(N)c(C(=O)N3CCN(C)CC3)sc2=S)cc1,93,HIV RNase H inh-2=63
Cc1ccc(SCCCCN2C(=O)NC(C)(C)C2=O)cc1,i,
C=CCn1c(SCC(=O)Nc2ccc3c(c2)OCO3)nc2ccccc2c1=O,i,
CC(=O)c1ccc(C(=O)Nc2nnc(-c3ccc(Cl)cc3)o2)cc1,i,
CCOC(=O)c1sc(NC(=O)CSc2nnc3c4ccccc4n(CC)c3n2)nc1C,74,HIV RNase H inh-2=i
CCCc1cc(=O)[nH]c(/N=C(\N)Nc2ccccc2)n1,i,
CC1CCc2ccccc2N1C(=O)c1cccs1 (centres undefined),i,
C/C=C/Cn1c(SCc2ccc(C)cc2)nc2c1c(=O)[nH]c(=O)n2C,i,
N#Cc1c(SCC(=O)Nc2nccs2)nc2c(c1-c1ccco1)CCCC2,82,HIV RNase H inh-2=61
CC(C)(C)c1ccc(SCC(N)=O)cc1,i,
CCOC(=O)c1c2c(c(=S)n(-c3ccccc3)c1N)CCC2,i,
Cc1sc2nc(SCC(=O)NCc3ccco3)[nH]c(=O)c2c1C,i,
CCC(C)Sc1nc2c(c(=O)[nH]c(=O)n2C)n1Cc1ccc(Cl)cc1 (centres undefined),i,
Cn1cccc1-c1nc2ccc(NC(=O)c3ccccc3)cc2[nH]1,i,
N#Cc1nc(-c2ccc(OCc3ccc(Cl)cc3)cc2)oc1NCc1cccnc1,76,HIV RNase H inh-2=65
CCn1cc(C(=O)Nc2ccc(NC(=O)c3ccco3)cc2)c(=O)c2ccc(C)nc21,i,
SMILES,HIV RNase H inh-1,others
O=C(CSc1nc2ccccc2[nH]1)NCCN1CCCCC1,i,
COC(=O)c1ccc(Cn2cnc3c(sc4nc(N5CCOCC5)c5c(c43)CCCC5)c2=O)o1,64,HIV RNase H inh-2=?
COc1ccc(C(=O)CSc2nnc(CNc3nc(-c4ccccc4)cs3)n2C)cc1,i,
O=C(CSc1ncn[nH]1)c1ccccc1,70,HIV RNase H inh-2=67
CCOc1cc(C2CC(=O)Nc3cc(C)c(C)cc32)ccc1O (centres undefined),i,
CCC(C)[C@H](N)c1nnc(SCc2cccc(F)c2)o1 (some centres undefined),i,
C=CCn1c(-c2ccccc2)n[nH]c1=S,i,
